The source made the active and inactive calls. Unless noted, how the calls were made is not given here.

A short description of assay [1]: anti-His antibody binders, primary screen, artefact control for SMM control protein annotation, biochemical, small-molecule microarray, 635 nm fluorescence (AID 1128).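 Further: score merges feature fluorescence with signal-to-noise for each printed compound spot.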 To be noted: anti-His Alexa647 antibody binding, higher = more signal.
The test system of assay [2] is Human papillomavirus type 1a E7 protein (residues 1-88). In words: HPV1a E7 small-molecule binders, primary screen, biochemical, small-molecule microarray, residues 1-88, 635 nm (AID 1129). To be noted: small-molecule microarray binding, fluorescence 635 nm; higher = more signal.
Assay [3] deals with Focal adhesion kinase 1 (Homo sapiens) (UniProt Q05397). Put plainly: small-molecule microarray binders of FAK, primary screen, biochemical, 635/667 nm fluorescence, BSA, DTT (AID 1130).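 Further: composite of spot emission at 667 nm and signal to noise over triplicate slides.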 The settings on record: PTK2 binding, 635 nm fluorescence, higher = more signal.
Assay [4] deals with Fibrinogen (Alexa647-labelled). In words: fibrinogen binders on compound microarrays, profiling panel, artefact control for SMM control-protein annotation, biochemical, small-molecule microarray, 635/667 nm fluorescence (AID 1131).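 Further: z-score merges 667 nm fluorescence with per-spot signal-to-noise over triplicate slides.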 The settings on record: fibrinogen-A647 binding fluorescence, higher = more signal.
Assay [5] concerns the target Follistatin (Homo sapiens) (UniProt P19883). In words: follistatin binders on small-molecule microarrays, primary screen, biochemical, small-molecule microarray, 635/667 nm fluorescence (AID 1132). The settings on record: FST binding, 635 nm fluorescence, higher = more signal.
The target in assay [6] is Fibroblast growth factor 2 (Homo sapiens) (UniProt P09038). Put plainly: FGF2 binders on small-molecule microarrays, primary screen, biochemical, small-molecule microarray, 635/667 nm fluorescence (AID 1133). The settings on record: small-molecule microarray binding, FGF2, fluorescence 635/667; higher = more signal.
The nature of assay [7]: mitochondrial membrane potential change in A549 cells, profiling panel, cell-based, JC-1 fluorescence, basal, 24 h, 100 nL (AID 1138).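 Further: A549 lung adenocarcinoma cells under basal conditions with no added stimulus; test concentration not given here.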 To be noted: higher = more signal.
For a further assay, the system named is Lefty1. Put plainly: Lefty1 binders on small-molecule microarrays, primary screen, biochemical, small-molecule microarray, 635/667 nm fluorescence (AID 1139). The settings on record: small-molecule microarray binding, fluorescence 635/667; higher = more signal.
For assay [8], the system named is wheat germ agglutinin (Triticum aestivum), Alexa647-labelled. Put plainly: wheat germ agglutinin binders on compound microarrays, profiling panel, artefact control for SMM control-protein annotation, biochemical, small-molecule microarray, 635/667 nm fluorescence (AID 1140).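 Further: score merges 667 nm feature emission with signal to noise over triplicate slides.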 The settings on record: WGA-A647 binding, 635 nm fluorescence, higher = more signal.
In assay [9] the target is Luciferin 4-monooxygenase (Photinus pyralis) (UniProt P08659). Put plainly: firefly luciferase enzyme inhibitors, primary screen, biochemical, luminescence, purified enzyme, 2006 set (AID 1141).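 Further: cell-free assay with purified firefly luciferase at 100 ng per well in PBS; test concentration not given here.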 To be noted: SteadyGlo luminescence, 30 min, higher = more signal, called active from +8 up or from −8 down.
For assay [10], the system named is Wnt5a (protein binding on small-molecule microarray). In words: Wnt5a binders on small-molecule microarray, primary screen, biophysical, 635/667 nm fluorescence (AID 1142).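 Further: fluorescence read at 667 nm with signal to noise per printed feature.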 To be noted: 635 nm fluorescence, higher = more signal.
Assay [11] is described as follows: cell viability in Huh7 cells, primary screen, cytotoxicity control for HCV replication inhibitor project, CellTiter-Glo luminescence, basal, 48 h (AID 1143).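 Further: Huh7 hepatoma cells carrying a hepatitis C replication reporter with no stimulus; test concentration not given here.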 The settings on record: Huh7 HCV replicon, higher = more signal, called active from +8 up or from −8 down.
Assay [12] can be described thus: P. aeruginosa biofilm formation inhibitors, primary screen, PAO1 strain, BacTiter-Glo luminescence, LB-PBS (AID 1144). To be noted: 12 h, higher = more signal.
Assay [13] can be described thus: CREB reporter modulators without forskolin, primary screen, cell-based, PC12, CRE-LacZ reporter, unstimulated (AID 1145). To be noted: no forskolin, luminescence, 4.5 h, higher = more signal, called active from +8 up or from −8 down.
Assay [14] in a line: CREB reporter modulators under forskolin, primary screen, cell-based, PC12, CRE-LacZ reporter, forskolin-stimulated (AID 1146).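 Further: PC12 cells with 6xCRE LacZ reporter stimulated by forskolin 10 µM; beta-galactosidase reporter signal reflecting CREB driven transcription.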 The settings on record: luminescence, 4.5 h, higher = more signal, called active from +8 up or from −8 down.
Assay [15] addresses Streptavidin (Streptomyces avidinii) (UniProt P22629). Put plainly: streptavidin binders on small-molecule microarray, primary screen, artefact control for SMM compound annotation, biophysical, 635/667 nm fluorescence (AID 1147).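 Further: signal reflects streptavidin binding to arrayed compounds as a control protein.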 The settings on record: streptavidin binding, higher = more signal.
The nature of assay [16]: small-molecule binders of probe aInhba, primary screen, biochemical, small-molecule microarray, 635/667 nm fluorescence (AID 1148).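 Further: score merges 667nm spot fluorescence with signal-to-noise for antibody binding to printed compounds.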 The settings on record: higher = more signal.
For assay [17], the target named is Torsin-1A (Homo sapiens) (UniProt O14656). Put plainly: torsin A binders from cell lysate, primary screen, small-molecule microarray, wild-type, 635/667 nm (AID 1149). To be noted: COS7 hTOR1A-WT lysate, 635 nm fluorescence, higher = more signal.
For assay [18] the target is unchanged. Put plainly: small-molecule binders of mutant TOR1A in lysate, primary screen, cell lysate, small-molecule microarray, COS7 lysate, 635/667 nm fluorescence (AID 1150).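 Further: score pools 667 nm emission and signal to noise measuring lysate protein binding.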 The settings on record: COS7 hTOR1A mutant lysate, 635 nm fluorescence, higher = more signal.
The subject of assay [19] is Sonic hedgehog protein (Shh). In words: small-molecule binders of Shh protein, primary screen, biochemical, small-molecule microarray, 635/667 nm fluorescence (AID 1151).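 Further: Shh protein binding to compounds spotted on small-molecule microarray slides; score combines spot fluorescence intensity with signal-to-noise across triplicate slides.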 To be noted: small-molecule microarray binding, 635 nm fluorescence; higher = more signal.

Chain of Follistatin (Homo sapiens) (P19883 whole entry, looked up): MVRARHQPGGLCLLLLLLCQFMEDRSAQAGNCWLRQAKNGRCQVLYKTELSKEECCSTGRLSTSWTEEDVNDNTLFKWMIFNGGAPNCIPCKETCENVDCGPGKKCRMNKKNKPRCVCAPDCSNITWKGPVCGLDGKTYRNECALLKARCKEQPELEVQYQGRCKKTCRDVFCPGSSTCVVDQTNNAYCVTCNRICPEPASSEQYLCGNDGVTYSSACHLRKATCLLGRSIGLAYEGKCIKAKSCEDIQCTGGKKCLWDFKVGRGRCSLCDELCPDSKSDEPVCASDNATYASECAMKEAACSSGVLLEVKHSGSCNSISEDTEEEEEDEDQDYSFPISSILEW
Chain of Fibroblast growth factor 2 (Homo sapiens) (P09038 whole entry, looked up): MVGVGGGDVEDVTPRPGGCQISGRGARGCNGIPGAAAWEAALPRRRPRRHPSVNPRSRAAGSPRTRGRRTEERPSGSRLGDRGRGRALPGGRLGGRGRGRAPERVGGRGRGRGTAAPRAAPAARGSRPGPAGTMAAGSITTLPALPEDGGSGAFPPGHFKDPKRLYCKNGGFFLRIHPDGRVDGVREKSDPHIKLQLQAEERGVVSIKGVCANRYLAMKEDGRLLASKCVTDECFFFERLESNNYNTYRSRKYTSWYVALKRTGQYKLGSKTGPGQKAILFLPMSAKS
Chain of Torsin-1A (Homo sapiens) (O14656 whole entry, looked up): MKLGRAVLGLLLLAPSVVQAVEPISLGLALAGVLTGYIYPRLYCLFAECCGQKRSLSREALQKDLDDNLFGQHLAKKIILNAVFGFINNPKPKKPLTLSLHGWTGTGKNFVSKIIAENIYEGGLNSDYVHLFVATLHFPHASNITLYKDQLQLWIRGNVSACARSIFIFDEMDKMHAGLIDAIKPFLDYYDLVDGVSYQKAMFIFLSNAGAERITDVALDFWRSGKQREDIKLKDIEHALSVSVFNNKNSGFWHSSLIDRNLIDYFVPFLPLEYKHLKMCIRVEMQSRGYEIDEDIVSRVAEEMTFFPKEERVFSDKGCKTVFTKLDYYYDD
Chain of Streptavidin (Streptomyces avidinii) (P22629 whole entry, looked up): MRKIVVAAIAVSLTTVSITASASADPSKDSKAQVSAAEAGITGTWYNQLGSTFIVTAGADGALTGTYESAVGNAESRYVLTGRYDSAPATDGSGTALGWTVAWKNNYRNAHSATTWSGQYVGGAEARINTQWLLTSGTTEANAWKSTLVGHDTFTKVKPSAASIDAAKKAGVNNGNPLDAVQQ
Chain of Focal adhesion kinase 1 (Homo sapiens) (Q05397 whole entry, looked up): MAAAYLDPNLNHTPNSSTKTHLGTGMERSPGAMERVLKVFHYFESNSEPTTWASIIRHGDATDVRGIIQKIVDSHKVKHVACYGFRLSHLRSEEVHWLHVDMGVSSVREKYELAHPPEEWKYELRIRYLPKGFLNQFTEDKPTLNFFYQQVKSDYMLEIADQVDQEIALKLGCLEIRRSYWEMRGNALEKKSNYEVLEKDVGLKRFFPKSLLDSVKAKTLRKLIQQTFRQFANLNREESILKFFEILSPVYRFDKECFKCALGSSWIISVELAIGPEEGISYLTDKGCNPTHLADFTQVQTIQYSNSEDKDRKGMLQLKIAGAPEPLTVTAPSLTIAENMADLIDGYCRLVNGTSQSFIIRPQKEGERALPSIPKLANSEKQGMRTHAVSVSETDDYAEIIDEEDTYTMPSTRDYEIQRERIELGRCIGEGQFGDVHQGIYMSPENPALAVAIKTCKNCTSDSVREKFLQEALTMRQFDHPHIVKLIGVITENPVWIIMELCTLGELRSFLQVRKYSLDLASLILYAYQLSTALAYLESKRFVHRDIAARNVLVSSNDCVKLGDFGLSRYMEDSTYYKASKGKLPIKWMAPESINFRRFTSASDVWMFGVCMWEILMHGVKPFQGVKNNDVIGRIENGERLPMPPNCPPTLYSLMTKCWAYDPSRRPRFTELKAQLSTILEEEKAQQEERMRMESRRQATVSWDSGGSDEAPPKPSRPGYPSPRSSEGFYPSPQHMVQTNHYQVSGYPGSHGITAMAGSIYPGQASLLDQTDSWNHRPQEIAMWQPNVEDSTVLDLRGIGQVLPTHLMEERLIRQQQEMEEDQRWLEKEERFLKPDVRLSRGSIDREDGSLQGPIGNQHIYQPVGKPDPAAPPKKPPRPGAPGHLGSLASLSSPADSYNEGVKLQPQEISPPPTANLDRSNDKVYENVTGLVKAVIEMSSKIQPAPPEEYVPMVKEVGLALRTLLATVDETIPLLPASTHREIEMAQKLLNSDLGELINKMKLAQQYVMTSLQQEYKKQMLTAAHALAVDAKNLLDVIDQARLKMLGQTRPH
Chain of Luciferin 4-monooxygenase (Photinus pyralis) (P08659 whole entry, looked up): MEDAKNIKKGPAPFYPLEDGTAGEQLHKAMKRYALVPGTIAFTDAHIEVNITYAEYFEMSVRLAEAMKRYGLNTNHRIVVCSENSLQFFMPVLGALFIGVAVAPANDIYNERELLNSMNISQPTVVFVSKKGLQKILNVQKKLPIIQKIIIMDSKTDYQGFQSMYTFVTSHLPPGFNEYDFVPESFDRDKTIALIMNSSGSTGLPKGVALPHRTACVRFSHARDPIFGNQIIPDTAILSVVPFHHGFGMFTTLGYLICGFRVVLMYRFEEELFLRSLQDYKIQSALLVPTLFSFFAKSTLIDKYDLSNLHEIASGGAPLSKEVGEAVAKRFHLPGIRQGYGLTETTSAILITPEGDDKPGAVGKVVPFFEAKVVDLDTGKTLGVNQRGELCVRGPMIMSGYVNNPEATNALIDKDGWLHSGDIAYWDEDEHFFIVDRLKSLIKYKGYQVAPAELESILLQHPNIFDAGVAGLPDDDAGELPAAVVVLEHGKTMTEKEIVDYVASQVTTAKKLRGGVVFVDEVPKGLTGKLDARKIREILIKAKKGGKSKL

On to `CC1CC/C=C\[C@H]2OC34C=CCN(c5ccc6ccccc6c5)C(=O)[C@H]3N(CCCCCO)C(=O)[C@@H]4C2C(=O)O1` (stereo not given in full), for which the composite z-score in assay [1] is -0.946; in [2], -0.824; in assay [3], -0.673; in [4] it was -2.2; in assay [5], -1.02; in assay [6], -1.65. For the same compound, the composite z-score was -0.994 in the assay on Lefty1; -0.0369 in [8]; -1.12 in assay [10]; -1.72 in assay [15]; -0.233 in assay [16]; -1.03 with Torsin-1A (Homo sapiens) [17]. For the same compound, the composite z-score is -1.19 with Torsin-1A (Homo sapiens) [18] and -1.18 in assay [19]. Further, the z-score was 0.987 in assay [7]; -0.391 (inactive) in assay [9]; 0.385 (inactive) in [11]; 0.669 (inactive) in [12]; 0.333 (inactive) in assay [13]; -0.233 (inactive) in assay [14].

Regarding `CN1C(=O)C2C=CC(C(O)c3ccccc3)N(NC(=O)OC(C)(C)C)C2C1=O` (stereo not given), the composite z-score in assay [1] was 0.884; in [2] it was 1.12; in assay [3] it was 0.164; in [4], 0.513; in [5], -0.0714; in assay [6], -0.27. Besides, the composite z-score with Lefty1 is -0.525; in assay [8], 1.05; in assay [10], 0.126; in assay [15], 0.134; in assay [16], -0.128; with Torsin-1A (Homo sapiens) [17], -0.365. In addition, the composite z-score in the assay with Torsin-1A (Homo sapiens) [18] is 0.0838; in assay [19] it was -0.582. For the same compound, the z-score in assay [7] is -0.165; in assay [9] it was 0.22 (inactive); in assay [11], 0.413 (inactive); in assay [12], 0.316 (inactive); in assay [13], 0.443 (inactive); in assay [14], 0.955 (inactive).

As for `C=C(C(=O)CC[C@H](OC(=O)c1cccnc1)c1ccccc1OCCO)C(C)C`, the composite z-score in assay [1] is 0.971; in [2], 0.834; in [3], 0.092; in [4] it was 0.101; in [5], 1.42; in assay [6], 1.83. Besides, the composite z-score with Lefty1 is 1.44; in assay [8], 0.0398; in assay [10] it was 1.14; in assay [15], -0.383; in [16] it was -0.168; with Torsin-1A (Homo sapiens) [17], 2.32. Also, the results for the composite z-score (in the assay with Torsin-1A (Homo sapiens) [18]; in assay [19]) were 1.54 and 2.27, respectively. Moreover, the z-score in [7] is 0.0404; in assay [9], -0.0549 (inactive); in [11] it was -1.13 (inactive); in assay [12], -0.467 (inactive); in assay [13], 2.22 (inactive); in assay [14], 0.716 (inactive).

In the case of `COC(=O)[C@@]1(Cc2ccccc2)[C@H]2c3cc(C(=O)N(C)C)n(Cc4cc(F)c(F)c(F)c4)c3C[C@H]2CN1C(=O)c1ccccc1`, the composite z-score in assay [1] was 2.19; in assay [2], 1.22; in assay [3], 0.692; in assay [4], 0.832; in assay [5] it was 0.83; in [6], -0.311. The composite z-score in the assay with Lefty1 was -0.807; in [8], 0.418; in assay [10] it was 0.312; in assay [15], 0.773; in assay [16], 0.681; in the assay with Torsin-1A (Homo sapiens) [17], 0.0663. The composite z-score is 0.12 with Torsin-1A (Homo sapiens) [18] and -0.578 in assay [19]. Moreover, the z-score in assay [7] was -0.322; in [9] it was 1.78 (inactive); in assay [11], -3.19 (inactive); in assay [12], 0.301 (inactive); in [13], 0.0109 (inactive); in assay [14] it was -0.214 (inactive).

As for `COCCn1c(C(=O)N(C)C)cc2c1C[C@H]1CN(C(=O)c3ccccc3)[C@@](Cc3ccc(F)cc3)(C(=O)OC)[C@@H]21`, the composite z-score in assay [1] was 2.3; in [2], 1.1; in assay [3], 0.169; in assay [4] it was 0.485; in assay [5], 0.134; in assay [6] it was -0.158. Besides, the composite z-score in the assay on Lefty1 was -0.0481; in assay [8] it was 1.11; in assay [10] it was 0.304; in [15], 0.45; in [16], -0.12; with Torsin-1A (Homo sapiens) [17], 0.249. For the same compound, the composite z-score with Torsin-1A (Homo sapiens) [18] is 0.0952; in [19], -0.0212. For the same compound, the z-score is 0.33 in assay [7]; -0.663 (inactive) in assay [9]; -0.394 (inactive) in assay [11]; -0.191 (inactive) in assay [12]; -0.947 (inactive) in [13]; -0.578 (inactive) in assay [14].

For the origin of these results see PubChem BioAssay.
